From PubChem BioAssay (Tox21) come the findings set out here.

Values joined by “and” are separate entries in the source; they are usually repeats but may differ in a detail not shown here. Identical values can stand only once. Records with an inconclusive call do not appear. Active and inactive are the calls of the source. Unless noted, calls come from the whole dose curve.

Assay [1] deals with Gonadotropin-releasing hormone receptor (Homo sapiens) (UniProt P30968). The assay is described as follows: Human gonadotropin-releasing hormone receptor (GnRHR) small molecule agonists, calcium flux assay in GnRHR-HEK293 cells (AID 1920063). Note: nearly all actives have a fitted effect of over 35% in size. Note: potency is the fitted concentration of half-maximal effect. The procedure, abridged:
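Stable human GnRHR HEK293 line. 18 h plating, then calcium dye for 1 h at 37 C. Agonist-mode compound addition from DMSO stocks; fluorescence monitored 3 min.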
In general terms: Calcium assays in cells follow changes in intracellular calcium, usually with a dye or a luminescent sensor.

For assay [2], the target named is KiSS-1 receptor (Homo sapiens) (UniProt Q969F8). The assay is described as follows: Human kisspeptin (KISS1R) small molecule agonists, calcium flux assay in KISS1R-HEK293 cells (AID 1920064; active = well fitted activation curve with a large enough effect in the repeat runs; note: potency is the fitted concentration of half-maximal effect). The procedure, abridged: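 After overnight (18 h) culture at 37 C/5% CO2, human KISS1R-HEK293 cells received calcium dye for 1 h, then test compound; emission at 540 nm (excitation 480 nm) was tracked for 3 min.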

Assay [3] in a line: G protein-coupled receptor (GPCR) small molecule agonists, calcium flux assay: HEK293 wild type cell line counter screen (AID 1920065). Note: potency is the fitted concentration of half-maximal effect. Put shortly: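 Following 18 h incubation at 37 C/5% CO2, plates got calcium dye for 1 h; compounds, ATP or DMSO were then pinned in and fluorescence followed kinetically (480/540 nm).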
A short description of assay [4]: p53 small molecule agonists, cell-based qHTS assay with human liver microsomes (AID 1963577). Put shortly: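 Cells carrying a p53-responsive bla reporter were rested 5 h (37 C, 5% CO2) before compound transfer. Human liver microsomes plus NADPH, 0.5 mg/mL final apiece, supplied metabolism during the 16 h 37 C exposure.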
(In qHTS, concentration-response curves come from the screen itself.)

A short description of assay [5]: p53 small molecule agonists, cell-based qHTS assay with rat liver microsomes (AID 1963578). Put shortly: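 Fluorescence from a beta-lactamase reporter under a p53 response element was measured after cells had been incubated 16 h at 37 C with test compound and rat liver microsomes plus NADPH (0.5 mg/mL final each).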
Assay [6] is described as follows: p53 small molecule agonists, cell-based qHTS assay with human liver microsomes: qHTS cell viability counter screen (AID 1963579). Note: nearly all actives have a fitted effect of over 45% in size. The procedure, abridged:
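Seed p53RE-bla cells at 4,000 per well; incubate 5 h at 37 C; add compound, human liver microsomes and NADPH; incubate 16 h at 37 C; add CellTiter-Glo; after 30 min at room temperature, read luminescence.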

Assay [7] can be described thus: p53 small molecule agonists, cell-based qHTS assay with rat liver microsomes: qHTS cell viability counter screen (AID 1963580). Note: nearly all actives have a fitted effect of over 45% in size. The procedure, abridged: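 Cytotoxicity counter screen: intracellular ATP measured by CellTiter-Glo luminescence in the same wells as the beta-lactamase reporter read, on HCT-116 p53RE-bla cells exposed 16 h at 37 C to compounds with rat liver microsomes and NADPH, each 0.5 mg/mL final.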

Assay [8] is described as follows: p53 small molecule agonists, cell-based qHTS assay: qHTS cell viability counter screen (AID 1963581). Note: nearly all actives have a fitted effect of over 45% in size. Put shortly: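 qHTS counter screen: 16 h compound exposure at 37 C of p53RE-bla HCT-116 cells (4,000 per well, seeded 5 h prior), cell viability by ATP luminescence.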
Assay [9] can be described thus: p53 small molecule agonists, cell-based qHTS assay (AID 1963582; active = well fitted activation curve with a large enough effect in the signal ratio in the repeat runs, not every such curve was filed as active; the % refers to the signal ratio). The procedure, abridged:
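Measured: fluorescence from cleaved LiveBLAzer substrate. System: p53RE-bla cells, 16 h compound treatment at 37 C, 2 h substrate step at room temperature.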

Assay [10] addresses 5-hydroxytryptamine receptor 2A (Homo sapiens) (UniProt P28223). The assay is described as follows: 5-hydroxytryptamine receptor 2A (HTR2A) small molecule antagonists, cell-based qHTS assay (AID 1963586). Note: nearly all actives have a fitted effect of over 45% in size. Put shortly:
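CHO cells stably expressing human HTR2A were plated for 18 h at 37 C, then loaded with calcium dye for 1 h. Compounds were preincubated 5 min at room temperature before DOI (4 nM solution) was added. Kinetic fluorescence was read for 3 min.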

Assay [11] shares this target. Put plainly: 5-hydroxytryptamine receptor 2A (HTR2A) small molecule agonists, cell-based qHTS assay (AID 1963587). Note: nearly all actives have a fitted effect of over 30% in size. Note: potency is the fitted concentration of half-maximal effect. The procedure, abridged: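 CHO cells stably expressing human HTR2A, plated 18 h, loaded with calcium dye 1 h at 37 C. Agonist mode: compounds added and intracellular calcium fluorescence recorded kinetically for 2 min at 1 sec intervals.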
Assay [12] addresses Muscarinic acetylcholine receptor M1 (Homo sapiens) (UniProt P11229). The assay is described as follows: Cholinergic receptor muscarinic 1 (CHRM1) small molecule antagonists, cell-based qHTS assay (AID 1963588). Note: nearly all actives have a fitted effect of over 40% in size. The procedure, abridged: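 Compounds were tested at 15 concentrations in three independent runs. Dye-loaded CHRM1-CHO cells were exposed 5 min at room temperature before stimulation by acetylcholine added at 50nM. Intracellular calcium was read kinetically on FDSS for 3 min.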

The target is the same in assay [13]. The assay is described as follows: Cholinergic receptor muscarinic 1 (CHRM1) small molecule agonists, cell-based qHTS assay (AID 1963589). Note: nearly all actives have a fitted effect of over 35% in size. Note: potency is the fitted concentration of half-maximal effect. The procedure, abridged: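 Kinetic fluorescence (1 s intervals) of calcium-sensitive dye in human M1 CHO cells after compound addition; cells pre-incubated 18 h at 37 C/5% CO2 and dye-loaded 1 h.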
Assay [14] in a line: cAMP Responsive Elements (CRE) small molecule agonists, cell-based qHTS assay (AID 1963590). The procedure, abridged: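 Test agents in DMSO were incubated 3 h at 37 C/5% CO2 with CRE-bla HEK 293T cells seeded 18 h earlier; LiveBLAzer B/G FRET substrate was added and read after 2 h at room temperature.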
Assay [15] is described as follows: cAMP Responsive Elements (CRE) small molecule antagonists, cell-based qHTS assay (AID 1963591; active = well fitted inhibition curve with a large enough effect in the signal ratio in the repeat runs, not every such curve was filed as active; the % refers to the signal ratio). The procedure, abridged: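 Reporter line CRE-bla HEK 293T in dialyzed-FBS DMEM; cells preincubated 18 h, treated 3 h with compound plus NKH477 (0.25 uM final); LiveBLAzer FRET, 2 h RT.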
In assay [16] the target is Beta-2 adrenergic receptor (Homo sapiens) (UniProt P07550). Put plainly: Adrenergic beta2 receptor (ADRB2) small molecule antagonists, cell-based qHTS assay (AID 1963592). Note: nearly all actives have a fitted effect of over 50% in size. Note: potency is the fitted concentration of half-maximal effect. Put shortly: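 Assay format: CHO-ADRB2 cells, 18-20hr seeding at 37C/5% CO2, then compound plus 1nM isoproterenol agonist mix for 0.5hr RT. Homogeneous time-resolved fluorescence cAMP detection after 1hr, expressed as 665/615 nm ratio.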

Assay [17] addresses D(2) dopamine receptor (Homo sapiens) (UniProt P14416). Put plainly: Dopamine D2 receptor (DRD2) small molecule agonists, cell-based qHTS assay (AID 1963594). Note: nearly all actives have a fitted effect of over 35% in size. Note: potency is the fitted concentration of half-maximal effect. Put shortly: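 HEK293 cells stably expressing human DRD2, pre-treated with PDE inhibitor Ro20-1724 (0.1 mM final) and compound 10 min at room temperature, then stimulated with NKH477 (200nM […]) for 30 min. cAMP read by HTRF (665/620 nm).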

Assay [18] shares this target. Put plainly: Dopamine D2 receptor (DRD2) small molecule antagonists, cell-based qHTS assay (AID 1963595; active = well fitted inhibition curve with a large enough effect in the signal ratio in the repeat runs, with a control signal flat; the % refers to the signal ratio). The procedure, abridged:
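Stable D2 receptor HEK293 line, 24 h after seeding. Compound preincubated 10 min, then quinpirole (12 nM) with forskolin analogue NKH477 (200 nM), 30 min, room temperature. Detection by time-resolved FRET of cAMP.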

The target of assay [19] is Beta-2 adrenergic receptor (Homo sapiens) (UniProt P07550). The assay is described as follows: Adrenergic beta2 receptor (ADRB2) small molecule agonists, cell-based qHTS assay (AID 1963593).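 Note: CHO cells stably overexpressing human ADRB2.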 Put shortly:
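CHO cells stably over-expressing ADRB2 were plated overnight at 37C, then dosed with compounds plus a stimulation mix containing 100uM IBMX and 25uM Ro-20-1724 for 0.5hr at room temperature. cAMP was measured by HTRF competition, 1hr.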
% is set by controls: 0 for no effect and ±100 for the full control effect.

Sequence of KiSS-1 receptor (Homo sapiens) (Q969F8 whole entry, looked up): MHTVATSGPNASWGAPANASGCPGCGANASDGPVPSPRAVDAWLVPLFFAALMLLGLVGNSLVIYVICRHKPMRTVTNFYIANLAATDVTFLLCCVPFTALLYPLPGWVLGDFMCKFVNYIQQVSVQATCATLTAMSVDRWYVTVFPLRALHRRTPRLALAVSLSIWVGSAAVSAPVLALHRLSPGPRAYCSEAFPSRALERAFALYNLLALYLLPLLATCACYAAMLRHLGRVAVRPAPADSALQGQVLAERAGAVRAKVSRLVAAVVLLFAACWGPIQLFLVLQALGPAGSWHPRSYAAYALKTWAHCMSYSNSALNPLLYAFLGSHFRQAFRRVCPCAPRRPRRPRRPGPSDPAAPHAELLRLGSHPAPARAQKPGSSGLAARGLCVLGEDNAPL
Sequence of D(2) dopamine receptor (Homo sapiens) (P14416 whole entry, looked up): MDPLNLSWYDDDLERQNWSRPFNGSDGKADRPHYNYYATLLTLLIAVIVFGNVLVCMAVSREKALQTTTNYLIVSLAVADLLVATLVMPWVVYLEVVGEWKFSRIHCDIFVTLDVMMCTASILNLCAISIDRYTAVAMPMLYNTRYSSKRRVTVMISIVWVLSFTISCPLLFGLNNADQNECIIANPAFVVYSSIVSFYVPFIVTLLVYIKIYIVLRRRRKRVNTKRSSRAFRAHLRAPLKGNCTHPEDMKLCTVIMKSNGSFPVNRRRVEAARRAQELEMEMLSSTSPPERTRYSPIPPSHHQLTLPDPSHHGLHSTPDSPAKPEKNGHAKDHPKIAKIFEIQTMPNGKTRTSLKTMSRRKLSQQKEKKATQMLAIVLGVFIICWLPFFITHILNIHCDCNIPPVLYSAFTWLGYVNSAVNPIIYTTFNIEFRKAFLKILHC
Sequence of Beta-2 adrenergic receptor (Homo sapiens) (P07550 whole entry, looked up): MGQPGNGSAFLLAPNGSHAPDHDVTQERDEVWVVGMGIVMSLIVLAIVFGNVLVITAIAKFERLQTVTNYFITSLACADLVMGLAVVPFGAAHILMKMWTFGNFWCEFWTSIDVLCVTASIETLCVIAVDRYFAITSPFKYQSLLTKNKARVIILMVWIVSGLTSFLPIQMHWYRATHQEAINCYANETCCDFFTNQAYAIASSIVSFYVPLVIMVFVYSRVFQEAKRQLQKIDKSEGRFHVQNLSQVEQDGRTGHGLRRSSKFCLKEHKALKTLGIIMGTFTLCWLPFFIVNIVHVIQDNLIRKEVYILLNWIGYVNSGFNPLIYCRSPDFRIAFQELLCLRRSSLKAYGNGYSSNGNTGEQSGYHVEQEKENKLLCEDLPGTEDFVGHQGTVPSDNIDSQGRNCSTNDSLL
Sequence of Muscarinic acetylcholine receptor M1 (Homo sapiens) (P11229 whole entry, looked up): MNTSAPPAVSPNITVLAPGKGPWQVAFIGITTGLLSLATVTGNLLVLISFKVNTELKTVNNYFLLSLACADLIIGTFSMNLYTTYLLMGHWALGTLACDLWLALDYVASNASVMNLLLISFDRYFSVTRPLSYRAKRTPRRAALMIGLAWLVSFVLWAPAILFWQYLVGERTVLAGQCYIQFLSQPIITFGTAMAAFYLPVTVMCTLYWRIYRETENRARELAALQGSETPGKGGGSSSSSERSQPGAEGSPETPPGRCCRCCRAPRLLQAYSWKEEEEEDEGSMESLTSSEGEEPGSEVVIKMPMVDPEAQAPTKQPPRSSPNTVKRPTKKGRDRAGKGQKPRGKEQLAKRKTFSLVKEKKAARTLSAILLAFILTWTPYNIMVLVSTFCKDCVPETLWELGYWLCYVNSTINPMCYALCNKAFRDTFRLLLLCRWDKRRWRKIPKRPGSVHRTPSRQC
Sequence of 5-hydroxytryptamine receptor 2A (Homo sapiens) (P28223 whole entry, looked up): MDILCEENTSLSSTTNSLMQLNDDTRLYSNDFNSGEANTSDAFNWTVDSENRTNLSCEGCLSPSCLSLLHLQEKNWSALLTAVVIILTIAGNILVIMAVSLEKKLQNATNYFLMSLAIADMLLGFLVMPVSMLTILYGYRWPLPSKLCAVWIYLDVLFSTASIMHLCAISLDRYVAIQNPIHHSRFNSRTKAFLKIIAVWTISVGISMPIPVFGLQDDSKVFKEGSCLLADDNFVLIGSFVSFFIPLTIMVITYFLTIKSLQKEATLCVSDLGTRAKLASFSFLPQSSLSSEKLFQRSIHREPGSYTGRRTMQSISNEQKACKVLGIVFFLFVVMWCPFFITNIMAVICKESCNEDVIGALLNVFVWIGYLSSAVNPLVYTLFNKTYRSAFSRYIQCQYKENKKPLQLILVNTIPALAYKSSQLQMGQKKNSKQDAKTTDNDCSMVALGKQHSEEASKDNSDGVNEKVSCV
Sequence of Gonadotropin-releasing hormone receptor (Homo sapiens) (P30968 whole entry, looked up): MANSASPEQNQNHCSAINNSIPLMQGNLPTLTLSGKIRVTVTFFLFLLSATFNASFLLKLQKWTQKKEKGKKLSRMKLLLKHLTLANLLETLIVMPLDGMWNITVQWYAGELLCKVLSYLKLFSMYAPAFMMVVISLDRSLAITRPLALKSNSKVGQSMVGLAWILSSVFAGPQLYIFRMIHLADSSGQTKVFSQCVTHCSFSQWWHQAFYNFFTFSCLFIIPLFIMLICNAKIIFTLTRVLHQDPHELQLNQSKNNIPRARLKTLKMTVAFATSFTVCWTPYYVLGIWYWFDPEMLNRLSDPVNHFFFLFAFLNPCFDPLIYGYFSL

As for `CNC(=S)N(C)C`, the Potency result in assay [1], in assay [2], in [3], in assay [4], in assay [5] and in [6] was “inactive” each time. Also, the Potency entry in assay [7], in [8], in assay [9], in assay [10], in [11] and in assay [12] was “inactive” in each case. In addition, the Potency result in [13], in assay [14], in assay [15], in assay [16], in assay [17] and in assay [18] was “inactive” each time.
For the molecule `COc1ccc(CN(CCN(C)C)c2ccccn2)cc1`, the Potency result in [1], in assay [2], in [3], in assay [6], in assay [7] and in assay [8] was “inactive” throughout. Besides, the Potency result in [14], in [15], in [16], in assay [19], in [17] and in [18] was “inactive” throughout.
In the case of `CC(O)COc1ccccc1` (stereo unspecified), the Potency result in assay [1], in [3], in assay [4], in [5], in [6] and in assay [8] was “inactive” throughout. In addition, the Potency result in assay [9], in [10], in assay [12], in assay [13], in assay [14] and in [15] was “inactive” each time. Further, the Potency entry in assay [16], in assay [19], in assay [17] and in assay [18] was “inactive” throughout.
As to `C[Si](C)(C)O[Si](C)(C)C`, the Potency result in assay [1], in assay [3], in assay [4], in [5], in [6] and in assay [7] was “inactive” in each case. The Potency entry in assay [8], in assay [9], in assay [10], in [11], in assay [12] and in [13] was “inactive” each time. Further, the Potency entry in assay [14], in assay [15], in assay [16], in assay [19], in assay [17] and in [18] was “inactive” throughout.
`O=C1OC2(c3ccccc31)c1cc(I)c(O)c(I)c1Oc1c2cc(I)c(O)c1I`: the Potency in assay [1] is 22.1 µM (active) [middle of 4 runs]; in [2], 31.3 µM (active) and 26.8 µM (active); in assay [3], 39 µM (active) and 22.1 µM (active) and 19 µM (active); in assay [11] it was 31.3 µM (active) [middle of 4 runs]; in assay [13] it was 33.4 µM (active) [middle of 4 runs]; in assay [16], 33.5 µM (active). The Potency in [17] was 39 µM (active) and 31 µM (active). In addition, the Potency result in assay [4], in assay [5], in assay [6], in [7], in assay [8] and in assay [12] was “inactive” each time. The Potency result in assay [14] and in assay [15] was “inactive” in each case.
Take `c1ccc2n[nH]nc2c1`: the Potency entry in [1], in assay [2], in [3], in assay [4], in assay [5] and in assay [6] was “inactive” each time. Also, the Potency entry in [8], in assay [9], in assay [10], in assay [11], in [12] and in assay [13] was “inactive” throughout. For the same molecule, the Potency result in assay [14], in assay [15], in [16], in [19] and in assay [18] was “inactive” throughout.
Consider `CC(CCl)OP(=O)(OC(C)CCl)OC(C)CCl` (stereo unspecified), for which the Potency entry in assay [1], in [3], in assay [4], in assay [5], in assay [6] and in assay [7] was “inactive” in each case. Further, the Potency entry in assay [8], in assay [9], in [10], in [11], in assay [12] and in assay [13] was “inactive” in each case. Further, the Potency result in assay [14], in [15], in assay [16], in assay [19] and in assay [18] was “inactive” in each case.
For `COCCOCCOCCO`, the Potency entry in assay [1], in assay [2], in assay [3], in assay [4], in assay [5] and in assay [6] was “inactive” in each case. Also, the Potency entry in assay [7], in assay [8], in [9], in assay [10], in assay [11] and in [12] was “inactive” throughout. Further, the Potency entry in assay [13], in [15], in assay [16], in assay [19], in [17] and in assay [18] was “inactive” each time.
